Assay results from the supplement of paper PMC8728848.
The sample as a whole holds a higher share of the strongest signals than the screen did.

Assays:
Assay in all cases: glycan array binding signal (z-score within array); higher = stronger binding
Details in all cases: glycan notation: IUPAC condensed, linker removed
[1] = biological target: Fuc(a1-2)Gal(b1-3)GalNAc(b1-3)Gal
In short: (§1)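 Glycan array data were curated from 3228 arrays in the Consortium for Functional Glycomics database and kept only where the protein sequence was available. Glycan names were converted to IUPAC-condensed notation, and columns mapping to the same glycan were averaged. The binding signal is a within-array Z-score, averaged across arrays of the same protein sequence at different concentrations or buffers and across linkers. Negative Z-scores can be read as non-binding.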

[2] = biological target: Fuc(a1-2)Gal(b1-3)GlcNAc
In short: as §1

[3] = biological target: Fuc(a1-2)Gal(b1-4)Glc
In short: as §1

[4] = biological target: Fuc(a1-2)Gal(b1-4)GlcNAc(b1-3)Gal(b1-4)GlcNAc
In short: as §1

[5] = biological target: Fuc(a1-2)Gal6S(b1-4)GlcNAc
In short: as §1

[6] = biological target: Fuc(b1-3)GlcNAc
In short: as §1

[7] = biological target: Gal(a1-3)[Gal(a1-4)]Gal(b1-4)GlcNAc
In short: as §1

[8] = biological target: Gal(b1-3)GalNAc(b1-4)Gal(b1-4)Glc
In short: as §1

[9] = biological target: Gal(b1-3)GlcNAc(b1-2)Man(a1-3)[Gal(b1-3)GlcNAc(b1-2)Man(a1-6)]Man(b1-4)GlcNAc(b1-4)GlcNAc
In short: as §1

[10] = biological target: Gal(b1-3)GlcNAc(b1-3)Gal(b1-4)Glc
In short: as §1

[11] = biological target: Gal(b1-4)GalNAc(a1-3)[Fuc(a1-2)]Gal(b1-4)GlcNAc
In short: as §1

[12] = biological target: Gal(b1-4)GlcNAc(b1-3)Gal(b1-3)GlcNAc
In short: as §1

[13] = biological target: Gal3S(b1-3)[Fuc(a1-4)]GlcNAc
In short: as §1

[14] = biological target: Gal6S(b1-4)Glc6S
In short: as §1

[15] = biological target: GalNAc(a1-3)Gal
In short: as §1

[16] = biological target: GlcA(b1-3)GlcNAc
In short: as §1

[17] = biological target: GlcA(b1-6)Gal
In short: as §1

[18] = biological target: GlcNAc(b1-2)Gal(b1-3)GalNAc
In short: as §1

[19] = biological target: GlcNAc(b1-3)Gal
In short: as §1

[20] = biological target: GlcNAc(b1-3)Gal(b1-4)Glc
In short: as §1

[21] = biological target: Man(a1-2)Man(a1-2)Man(a1-3)Man
In short: as §1

[22] = biological target: Man(a1-3)[Man(a1-6)]Man(a1-6)[Man(a1-2)Man(a1-3)]Man(b1-4)GlcNAc(b1-4)GlcNAc
In short: as §1

[23] = biological target: Neu5Ac(a2-3)Gal(b1-4)GlcNAc(b1-2)Man(a1-3)[GlcNAc(b1-2)Man(b1-4)GlcNAc(b1-2)Man(a1-6)]Man(b1-4)GlcNAc(b1-4)GlcNAc
In short: as §1

[24] = biological target: Neu5Ac(a2-3)Gal(b1-4)[Fuc(a1-3)]GlcNAc(b1-3)Gal(b1-4)GlcNAc
In short: as §1

[25] = biological target: Neu5Ac(a2-3)Gal(b1-4)[Fuc(a1-3)]GlcNAc(b1-3)Gal(b1-4)[Fuc(a1-3)]GlcNAc(b1-3)Gal(b1-4)[Fuc(a1-3)]GlcNAc
In short: as §1

[26] = biological target: Neu5Gc(a2-3)Gal(b1-4)GlcNAc
In short: as §1

[27] = biological target: Neu5Gc(a2-6)Gal(b1-4)GlcNAc
In short: as §1

B1: SLLPI (Homo sapiens), Q8IXA5 (protein)
chain: MVSALRGAPLIRVHSSPVSSPSVSGPRRLVSCLSSQSSALSQSGGGSTSAAGIEARSRALRRRWCPAGIMLLALVCLLSCLLPSSEAKLYGRCELARVLHDFGLDGYRGYSLADWVCLAYFTSGFNAAALDYEADGSTNNGIFQINSRRWCSNLTPNVPNVCRMYCSDLLNPNLKDTVICAMKITQEPQGLGYWEAWRHHCQGKDLTEWVDGCDF
glycan array binding signal (z-score) [1]: 1.93 | glycan array binding signal (z-score) [2]: -0.188 | glycan array binding signal (z-score) [3]: 0.145 | glycan array binding signal (z-score) [4]: 0.263 | glycan array binding signal (z-score) [5]: 0.21 | glycan array binding signal (z-score) [6]: -0.512 | glycan array binding signal (z-score) [7]: 0.947 | glycan array binding signal (z-score) [8]: -0.063 | glycan array binding signal (z-score) [9]: 0.777 | glycan array binding signal (z-score) [10]: 0.044 | glycan array binding signal (z-score) [11]: -0.332 | glycan array binding signal (z-score) [12]: -0.37 | glycan array binding signal (z-score) [13]: -0.205 | glycan array binding signal (z-score) [14]: 1.85 | glycan array binding signal (z-score) [15]: 1.65 | glycan array binding signal (z-score) [16]: 0.16 | glycan array binding signal (z-score) [17]: -0.073 | glycan array binding signal (z-score) [18]: -0.634 | glycan array binding signal (z-score) [19]: 0.2 | glycan array binding signal (z-score) [20]: 0.579 | glycan array binding signal (z-score) [21]: 3.65 | glycan array binding signal (z-score) [22]: 1.02 | glycan array binding signal (z-score) [23]: 4.44 | glycan array binding signal (z-score) [24]: 0.654 | glycan array binding signal (z-score) [25]: 0.311 | glycan array binding signal (z-score) [26]: -0.286 | glycan array binding signal (z-score) [27]: -0.251
